# 12-LOX inh: inhibitors of human 12S-lipoxygenase ALOX12 | purified 12hLO, xylenol orange hydroperoxide absorbance | Potency, µM (titrated, usually from 108 µM), without a hit: top-dose activity change, negative = inhibition, usual class: inhibitors | 1.1% of 580,000 active | AID 1671190; further: potency means the concentration at half of the fitted maximal effect
# Target sequence (P18054 whole entry, looked up): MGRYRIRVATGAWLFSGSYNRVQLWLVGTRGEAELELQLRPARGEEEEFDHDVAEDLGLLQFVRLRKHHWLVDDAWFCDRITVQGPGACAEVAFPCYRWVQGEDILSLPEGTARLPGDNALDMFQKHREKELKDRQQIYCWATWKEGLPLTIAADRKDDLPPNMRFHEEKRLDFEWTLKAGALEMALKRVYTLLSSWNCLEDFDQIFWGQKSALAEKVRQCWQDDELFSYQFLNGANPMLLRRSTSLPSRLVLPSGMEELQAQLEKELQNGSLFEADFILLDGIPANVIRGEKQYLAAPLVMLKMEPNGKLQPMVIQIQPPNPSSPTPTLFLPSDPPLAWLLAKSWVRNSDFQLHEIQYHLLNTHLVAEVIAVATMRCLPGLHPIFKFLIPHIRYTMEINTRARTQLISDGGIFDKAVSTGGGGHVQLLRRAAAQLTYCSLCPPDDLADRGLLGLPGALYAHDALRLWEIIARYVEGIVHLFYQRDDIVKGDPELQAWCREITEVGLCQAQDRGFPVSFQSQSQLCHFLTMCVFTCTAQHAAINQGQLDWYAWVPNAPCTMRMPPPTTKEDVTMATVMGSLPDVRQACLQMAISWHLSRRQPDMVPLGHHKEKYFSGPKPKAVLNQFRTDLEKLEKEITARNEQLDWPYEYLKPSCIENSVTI
#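 Hydroperoxide product was detected by ferrous iron/xylenol orange as the 573 to 405 nm absorbance ratio. Arachidonic acid at 40 uM (final) was turned over for 30 min at room temperature by 150 nM human 12hLO, pH 7.0 Hepes buffer, after 15 min compound preincubation.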
# HT1080 IDH1KD tx: toxicity to HT-1080 IDH1 knockdown cells (counter line) | HT-1080 IDH1 knockdown viability, ATP luminescence, 48 h | Potency, µM (highest dose often 46.1 µM), for inactives: top-dose activity, negative = toxicity, actives largely listed as cytotoxic | 2% of 360,000 active | AID 686971;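 further: potency means the concentration at half of the fitted maximal effect; 0% = DMSO wells and -100% = cell-free medium wells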
#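 CellTiter-Glo luminescence after 48 h compound exposure at 37 degrees C of IDH1-knockdown HT-1080 cells in 5% FBS RPMI. %Activity scaled between DMSO wells and cell-free media wells, with curves fitted and assigned curve classes.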
# TDP1 cell noCPT: qHTS for Inhibitors of human tyrosyl-DNA phosphodiesterase 1 (TDP1): qHTS in cells in absence of CPT. Potency, µM (top dose mostly 46.2 µM), for inactives: at the highest dose activity change, negative = growth inhibition, most hits filed as inhibitors. AID 686978, 2013. 15% of 420,000 active. DT40 Tdp1-/- hTDP1 cells, no CPT, ATP luminescence, 48 h; further: potency means the concentration at half of the fitted maximal effect; nearly all actives have a fitted effect of over 55% in size
#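 Chicken DT40 Tdp1-/- cells complemented with human TDP1, screened without camptothecin (DMSO vehicle only), 400 cells/well. Compounds pin-transferred, cells incubated at 37 °C for at least 48 hr. Growth read as ATP-dependent luminescence (CellTiter-Glo, 30 min at RT).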
# DT40 TDP1 CPT: DT40-hTDP1 cell growth loss with CPT | 12% of 420,000 active | Potency, µM (top dose mostly 46.2 µM), without a hit: at the highest dose activity change, negative = growth inhibition, actives largely listed as inhibitors | chicken DT40 Tdp1-/-;hTDP1 cells + 20 nM CPT, ATP luminescence, 48 h; further: potency means the concentration at half of the fitted maximal effect; nearly all actives have a fitted effect of over 55% in size
#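 Chicken DT40 Tdp1-/- cells stably complemented with human TDP1 were seeded at 400 cells/well in medium containing 20 nM camptothecin, exposed to pin-transferred compounds, and grown at 37 °C for at least 48 hr. Viability was read as ATP luminescence.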
# IL-1B inflam inh: inhibitors of inflammasome signaling (IL-1 beta secretion); activity change, % at 57.5 µM; 4.7% of 360,000 active; THP-1 LPS/ATP IL-1B secretion, AlphaLISA, 16 h; stronger effect = lower value; AID 743279; in the data active means activity change below about -50%; inconclusive means mostly about -30% to -49%
#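 Secreted IL-1B measured by AlphaLISA bead assay after 16 h compound exposure of THP-1 cells; compounds (final up to 57.5 uM) added 1 h before LPS (250 ng/mL) and ATP (1.25 mM) stimulation; lower signal means less secretion.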
# HT1080NT lethal: kills 2HG-producing HT-1080-NT fibrosarcoma cells; HT-1080-NT fibrosarcoma viability, CellTiter-Glo ATP luminescence, 48 h; Potency, µM (titrated, usually from 46.1 µM), without a hit: at the top dose activity, negative = less viability, actives largely listed as cytotoxic; 1.6% of 360,000 active; AID 686970;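 further: NT is the 2HG producing partner of a matched IDH1 knockdown line; potency means the concentration at half of the fitted maximal effect; 0% = DMSO-treated cells and -100% = media-only wells without cells; nearly all actives have a fitted effect of over 55% in size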
#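 A 48-hour cytotoxicity screen used HT-1080-NT cells plated 2 hours before compound delivery. ATP-based CellTiter-Glo luminescence measured viability, normalized to DMSO and no-cell controls.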
# Numbers without * were called inactive; ? = inconclusive; nt = no result shown; [ ] = remark or other dose. This excerpt belongs to a sample that is enriched for hits. Unless noted, the call rests on the fitted dose curve; in most records, active means well fitted curve in the direction sought with a large enough effect; inconclusive means small, poorly fitted or top-dose-only effect, or another doubt; inactive means no such curve, though single readings can be large; an effect the other way counts as inactive or inconclusive. Unless noted, on the % scale 0 is the no-effect control and ±100 the full control effect.
SMILES,12-LOX inh,HT1080 IDH1KD tx,TDP1 cell noCPT,DT40 TDP1 CPT,IL-1B inflam inh,HT1080NT lethal
CSc1nc2[nH]c(=O)n(O)c(=O)c2n1Cc1ccccc1,-16%,?,18µM*,?,-9,?
Clc1cccc(OCCOCCN2CCNCC2)c1Cl,?,-26%,23µM*,-18%,-22,-19%
CC(C)[C@@H](C(N)=O)N1CC[C@H]2CN(C(=O)Nc3ccccc3)CC[C@H]2CC1=O,6%[176 µM],nt,nt,nt,nt,nt
CC(C)CC(NC(=O)c1cccc(OCc2ccc(F)cc2)c1)C(=O)O (configuration not stated),-4%,nt,nt,nt,nt,nt
CCCCCCn1c(C(C)O)nc2ccccc21 (configuration not stated),34%,-5%,?,?,35,-6%
O=C(c1ccccn1)N1CCC2(COc3ncccc3S(=O)(=O)N2)C1 (configuration not stated),3%[6.33 µM],nt,nt,nt,nt,nt
Cn1c(=O)c2cc(NC(=O)Cc3cccnc3)ccc2n1-c1ccc2ccccc2c1,18%,18µM*,15µM*,15µM*,-8,?
O=C(COc1cccnc1[N+](=O)[O-])N1CCC(Cc2ccccc2)CC1,?,-5%,?,?,-68*,-17%
Cc1ccc(S(=O)(=O)N2c3cc(C)ccc3OCC2C(C)(C)C)cc1 (configuration not stated),0%,?,?,?,6,?
Cc1ccc(C(=O)NC(=S)NNC(=O)c2ccccc2[N+](=O)[O-])cc1,32µM*,-17%,?,21µM*,0,-9%
COc1ccc2c(c1OC)C(=O)O[C@@H]2[C@H]1c2c(cc3c(c2OC)OCO3)CCN1C,?,nt,-25%,4%,nt,nt
Cc1cc(-c2ccccc2)n2ncc(-c3ccccc3)c2n1,19%,-13%,-22%,-17%,-10,-20%
C=CCn1c(C)cc(C(=O)COC(=O)c2ccc3c(c2)NC(=O)CS3)c1C,14%,-25%,16µM*,?,?,-25%
c1ccc(OCCCN2CCC(c3nc4ccccc4s3)CC2)cc1,0.71µM*,nt,nt,nt,nt,nt
COc1ccccc1-c1ccc(/C=C2/C=C(C)OC2=O)o1,?,9%,10µM*,13µM*,-6,4%
CCOC(=O)c1cc(S(=O)(=O)N2CCN(c3cc(C)ccc3C)CC2)[nH]n1,0%,nt,?,?,nt,nt
Cc1cccc(CN2C(=O)CCSc3ccc(Cl)cc32)c1,3%,-10%,10µM*,?,31,-13%
O=C(CCS(=O)(=O)c1ccc(Br)cc1)Nc1ccc(Cl)c(C(F)(F)F)c1,?,nt,21µM*,?,nt,nt
Clc1ccc(-c2[nH]ncc2N=Nc2ccccc2)cc1,?,?,?,?,?,-25%
CC(C)(C)OC(=O)N1CCC(CC2CC(c3cccc(Br)c3)=NO2)(C(=O)O)CC1 (configuration not stated),-10%,-5%,-2%,-11%,26,-1%
OC(COC(c1ccccc1)c1ccccc1)CN1CCOCC1 (configuration not stated),4%,-12%,?,?,-3,1%
O=[S+]([O-])(c1cccc(C(F)(F)F)c1)N1CCn2c(nnc2-c2ccncc2)C1,7%[6.33 µM],nt,nt,nt,nt,nt
COc1ccc2[nH]c(C)c(CCNC(=S)Nc3ccc(F)cc3)c2c1,?,5%,23µM*,16µM*,-30,-7%
CC(C)[C@H](NC(=O)c1ccc(Cl)cc1)C(=O)OCC(=O)N1CCN(c2ccccc2)CC1,?,3%,21µM*,?,-18,-8%
Cc1cc(O)ccc1N/C=C/c1onc(C)c1[N+](=O)[O-],0%,?,-22%,-14%,?,16µM*
SMILES,12-LOX inh,HT1080 IDH1KD tx,TDP1 cell noCPT,DT40 TDP1 CPT,IL-1B inflam inh,HT1080NT lethal
CCC1(C)Cc2ccccc2/C(=C/C(=O)N2CCCCC2)N1 (configuration not stated),?,-14%,21µM*,18µM*,-11,-13%
Cc1cc(-n2c(C)nc3ccccc3c2=O)ccc1NC(=O)c1cccc([N+](=O)[O-])c1C,-15%,nt,6.5µM*,13µM*,nt,nt
O=C(COC(=O)c1n[nH]c2ccccc12)Nc1ccc(S(=O)(=O)N2CCCC2)cc1,-3%,-25%,21µM*,23µM*,-4,-22%
O=C(N/N=C/c1ccc([N+](=O)[O-])o1)c1sc2ccccc2c1Cl,-24%,?,26µM*,23µM*,-78*,-24%
COCCOCC(=O)N1CCC2(CC1)c1[nH]c3ccccc3c1CCN2C,104%,nt,nt,nt,nt,nt
CCN1C(=O)C2(CCN(S(=O)(=O)c3cc(F)ccc3C)CC2)c2ccccc21,2%,nt,nt,nt,nt,nt
CC(C)(C)OC(=O)C[C@H]1C/C=C\C[C@H](CC(=O)N(CCO)Cc2ccccc2)C(=O)N2CCC[C@H]2COC1=O,0%,3%,?,26µM*,-19,12%
CCCCCC(O)(c1ccc(OCC)cc1)C(CN1CCOCC1)c1ccccc1 (configuration not stated),0%,16µM*,16µM*,?,-85*,?
S=C(NCc1ccccc1)NCc1cccc(CNC(=S)NCc2ccccc2)c1,32µM*,-24%,?,?,-19,-22%
CCCNC(=O)c1ccc(N2CCC3(CC2)CC(c2ccccc2)=NO3)c([N+](=O)[O-])c1,7%,6%,?,21µM*,?,-21%
CCOc1ccc(C2C(=O)N(C3CCCCCC3)CC(=O)N2Cc2ccc(C)cc2)cc1OC (configuration not stated),-21%,nt,23µM*,23µM*,nt,nt
CCOC(=O)c1cnc2ccccc2c1N1CCC(C(=O)OC)CC1,-3%,nt,nt,nt,nt,nt
COCCn1c(SCC(=O)Nc2cc(C)on2)nc2c([nH]c3ccccc32)c1=O,6%,5%,?,?,21,-16%
NC(=Nc1ccccc1)N(c1ccccc1)c1ccccc1,3%,-17%,13µM*,?,6,-1%
CCC1(C)Cc2c(sc3c2c(=O)n(C)c2nnc(SCc4ccccc4)n32)CO1 (configuration not stated),4%,-3%,?,18µM*,-2,3%
COC(=O)c1nn(-c2ccc(OC)cc2)c(=O)cc1O,1%,0%,-1%,17%,15,2%
